Assay outcomes: PubChem BioAssay, Broad Institute
Pf Dd2 growth: P. falciparum Dd2 growth inhibitors, primary screen, SYBR Green fluorescence, single dose replicates; 72 h; stronger effect = lower value; activity change, % at 10 µM; 2.3% of 94,000 active; AID 1159554, 2015; in the data active means activity change below about -80%; inconclusive means no clear call, values can overlap the other calls
T cruzi growth-1: T. cruzi intracellular proliferation inhibitors, primary screen, cell-based, beta-gal Tulahuen parasites, NIH3T3 host, luminescence; AID 624255, 2012; T. cruzi beta-gal in NIH3T3, GalScreen luminescence, 90 h; 5.9% of 77,000 active; inhibition, % at 8.34 µM;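 active means mean inhibition above about 93%, with at least 55% of replicates each passing it, limit read from the data, passing the limit was not always enough; inconclusive means only one of those two conditions holds; inactive means neither condition holds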
C diff growth: C. difficile growth inhibitors, primary screen, HTS. 0.25% of 86,000 active. growth activity, negative = inhibition, % at 16 µg/mL (by protocol). Clostridium difficile clinical isolate growth, OD600, 24 h; stronger effect = lower value;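 active means mean growth activity at or below -80% and every replicate also at or below -80%; inconclusive means mean at or below -80% but some replicate above -80%; inactive means mean growth activity above -80%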
T cruzi growth-2: T. cruzi intracellular proliferation inhibitors, confirmation, cell-based, NIH3T3 host, beta-gal parasite, luminescence, cherry-pick; shares compounds with T cruzi growth-1; T. cruzi beta-gal in NIH3T3, GalScreen luminescence, 90 h; inhibition, % at 8.35 µM; 72% of 5,600 active;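 active means mean replicate inhibition above about 95% and at least 55% of replicates individually reaching it, limit read from the data; inconclusive means only one of the two criteria is met; inactive means neither criterion is met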
T cruzi growth-3: inhibitors of intracellular T. cruzi replication, confirmation, NIH3T3 host cells, beta-gal parasites, cherry-pick, set 2; shares compounds with T cruzi growth-1; T. cruzi beta-gal in NIH3T3, GalScreen luminescence, 90 h; inhibition, % at 2.09 µM; 21% of 5,600 active; AID 651740, 2012;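 active means mean inhibition above about 95%, with at least 55% of replicates also reaching it, limit read from the data; inconclusive means meets just one of the two conditions; inactive means meets neither condition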
3T3 cytotox: cytotoxicity in mouse NIH/3T3 fibroblasts, confirmation, cytotoxicity control for T. cruzi proliferation inhibitor project, cell-based, cherry-pick, single point; 14% of 5,600 active; cytotoxicity (signal decrease), % at 8.35 µM; NIH/3T3 viability, CellTiter-Glo ATP luminescence, 90 h; shares compounds with T cruzi growth-1;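 active means mean signal decrease across replicates above about 35% based on untreated-well scatter, with enough replicates individually passing, limit read from the data; inconclusive means no rule stated though some were filed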
3T3 cytotox 2: NIH/3T3 fibroblast cytotoxicity, confirmation, cytotoxicity control, cell-based, cherry-pick, single point, set 2; shares compounds with T cruzi growth-1; NIH/3T3 viability, CellTiter-Glo ATP luminescence, 90 h; inhibition, % at 24.9 µM; 56% of 5,600 active;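 active means mean loss of cell viability signal at or above a set limit, and enough replicates individually reaching it; inconclusive means meets only the mean limit or only the replicate share; inactive means meets neither condition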
Hits are given with their value; - = inactive; ? = inconclusive; . = not tested or not shown. Rows were chosen to be rich in hits. Some 6.7% of all compounds tested hit in one or more screens of this group.

SMILES	Pf Dd2 growth	T cruzi growth-1	C diff growth	T cruzi growth-2	T cruzi growth-3	3T3 cytotox	3T3 cytotox 2
N#Cc1cccc(-c2ccc([C@@H]3[C@@H](CO)N4CCCCN(C(=O)Nc5ccc(F)cc5)C[C@@H]34)cc2)c1	-	109	-	106	-	47	98
C[C@H]1CN([C@@H](C)CO)C(=O)Cc2cc(NC(=O)CCCN(C)C)ccc2O[C@H]1CN(C)S(=O)(=O)c1ccc(F)cc1	-	-	-	.	.	.	.
CO[C@H]1CN(C)C(=O)c2ccc(NC(=O)c3ccccc3)cc2OC[C@@H](C)N(C(C)=O)C[C@@H]1C	-	-	-	.	.	.	.
C[C@H](CO)N1C[C@H](C)[C@@H](CN(C)C(=O)NC2CCCCC2)OCCCC[C@H](C)Oc2ccc(NC(=O)Nc3ccc(C(F)(F)F)cc3)cc2C1=O	-	-	-	.	.	.	.
CC(C)C#Cc1ccc2c(c1)O[C@H](CN(C)C(=O)c1cccc(F)c1)[C@H](C)CN([C@@H](C)CO)S2(=O)=O	-	118	-	109	-	-	78
COc1ccc(C#Cc2ccc3c(c2)[C@H]2[C@H](CCN2C(=O)c2ccccc2F)[C@H](CO)N3)cc1	-	?	-	106	99	43	62
O=S(=O)(Cc1ccccc1)N1CCCCN2[C@H](CO)[C@@H](c3ccc(-c4ccccc4)cc3)[C@H]2C1	-	112	-	101	-	-	106
CC=Cc1ccc2n(c1=O)C[C@H]1[C@H](CO)[C@@H](C(=O)N(C)C)N(CCC)[C@@H]21 (mixture of isomers)	-	.	-	.	.	.	.
Cc1ccc(S(=O)(=O)Nc2ccc3c(c2)C(=O)N([C@H](C)CO)C[C@@H](C)[C@H](CN(C)S(=O)(=O)c2ccccc2)OCCCC[C@@H](C)O3)cc1	-	107	-	106	-	-	-
O=C(C1CCC1)N1CCCCN2[C@H](CO)[C@@H](c3ccc(C#CC4CCCC4)cc3)[C@@H]2C1	-	-	-	.	.	.	.
C[C@@H]1CCCCO[C@H](CN(C)S(=O)(=O)c2cn(C)cn2)[C@H](C)CN([C@@H](C)CO)C(=O)c2cc(NC(=O)c3ccncc3)ccc2O1	-	-	-	.	.	.	.
CCCC#Cc1cnc2c(c1)C(=O)N([C@H](C)CO)C[C@H](C)[C@@H](CN(C)C(=O)Nc1ccc(OC)cc1)O2	-	-	-	.	.	.	.
COc1ccc2c3c(n(C)c2c1)[C@H](CO)N(C(=O)c1ccccc1)CC31CCN(C(C)=O)CC1	-	.	-	.	.	.	.
CCc1cnc(N2[C@@H](C#N)[C@H](c3ccc(C4=CCCCC4)cc3)[C@@H]2CO)s1	-	-	-	.	.	.	.
CC1C=NC(S(=O)(=O)N2CC[C@@H]3[C@H]2c2cc(-c4cccc(F)c4)ccc2N(C)[C@H]3CO)=N1 (some centres undefined)	-	?	-	105	-	-	-
C[C@@H]1CN([C@@H](C)CO)C(=O)c2cccc(NC(=O)c3nc4ccccc4s3)c2O[C@H]1CN(C)Cc1ccc2c(c1)OCO2	-	.	.	.	.	.	.
CCCNC(=O)N1C[C@H](C)[C@@H](OC)CN(C)C(=O)c2ccc(NS(C)(=O)=O)cc2OC[C@H]1C	-	-	.	.	.	.	.
C[C@@H]1CN([C@@H](C)CO)C(=O)Cc2cc(NC(=O)CCCCCC(=O)Nc3ccccc3N)ccc2O[C@H]1CN(C)Cc1ccc2c(c1)OCO2	-	.	-	.	.	.	.
CC(C)NC(=O)N(C)C[C@H]1Oc2cc(C#Cc3cccc(F)c3)ccc2S(=O)(=O)N([C@@H](C)CO)C[C@@H]1C	-	116	-	99	-	-	45
COc1ccc(S(=O)(=O)Nc2ccc3c(c2)C(=O)N([C@@H](C)CO)C[C@@H](C)[C@@H](CN(C)C(=O)Nc2ccc(C(F)(F)F)cc2)OCCCC[C@@H](C)O3)cc1	-	-	-	.	.	.	.
C[C@H](CO)N1C[C@H](C)[C@H](CN(C)Cc2ccncc2)Oc2cc(C#CCN(C)C)ccc2S1(=O)=O	-	-	-	.	.	.	.
O=C(N[C@H]1CC[C@@H](CCNS(=O)(=O)c2cccc(Cl)c2)O[C@H]1CO)c1ccncc1	-	-	.	.	.	.	.
CCS(=O)(=O)N1CCCCN2[C@H](C1)[C@H](c1ccc(-c3ccccc3)cc1)[C@@H]2CO	-	-	-	.	.	.	.
C[C@@H]1CN([C@@H](C)CO)S(=O)(=O)c2ccc(-c3cccc(F)c3)cc2O[C@H]1CN(C)C(=O)c1cccc(F)c1	-	100	-	98	-	53	40
Cc1ccc(S(=O)(=O)N(C)C[C@H]2OCCCC[C@H](C)Oc3ccc(NC(=O)Nc4ccc(C(F)(F)F)cc4)cc3C(=O)N([C@H](C)CO)C[C@H]2C)cc1	-	.	-	.	.	.	.
SMILES	Pf Dd2 growth	T cruzi growth-1	C diff growth	T cruzi growth-2	T cruzi growth-3	3T3 cytotox	3T3 cytotox 2
CC(C)NC(=O)N1CC2(C1)[C@@H](c1ccccc1)[C@@H](CO)N2CCC(F)(F)F	-	.	-	.	.	.	.
C[C@H](CO)N1C[C@H](C)[C@@H](CN(C)C(=O)Nc2cc(F)ccc2F)Oc2cc(/C=C/c3ccccc3)ccc2S1(=O)=O	-	.	-	.	.	.	.
C[C@@H]1CN([C@@H](C)CO)S(=O)(=O)c2ccc(C#CCN(C)C)cc2O[C@H]1CN(C)Cc1ccncc1	-	107.0	-	108.0	?	-	45.6
O=C(C[C@@H]1CC[C@H]2[C@@H](COC[C@@H](O)CN2Cc2cc(F)ccc2F)O1)N[C@@H]1CCN(Cc2ccccc2)C1	-	-	-	.	.	.	.
C[C@@H]1CN([C@H](C)CO)C(=O)c2cc(C3=CCCCC3)cnc2O[C@@H]1CN(C)C(=O)Cc1cccnc1	-	-	-	.	.	.	.
COC(=O)C[C@H]1CC[C@@H](NC(=O)Nc2ccc(C(F)(F)F)cc2)[C@H](CO)O1	-	-	-	.	.	.	.
OC[C@@H]1[C@@H](c2ccc(C#Cc3ccccc3F)cc2)[C@@H]2CN(Cc3cncnc3)CCCCN12	-	-	-	.	.	.	.
C[C@H]1CN([C@@H](C)CO)C(=O)c2cccc(NS(=O)(=O)c3ccccc3)c2O[C@@H]1CN(C)Cc1ccc(C(=O)Nc2ccccc2N)cc1	-	.	-	.	.	.	.
C[C@@H]1CCCCO[C@H](CN(C)C(=O)C2CCCCC2)[C@H](C)CN([C@H](C)CO)C(=O)c2cc(NS(=O)(=O)c3ccc(Cl)cc3)ccc2O1	-	?	-	105	-	-	52
O=S(=O)(c1ccc(F)cc1)N1CCCCN2[C@H](C1)[C@@H](c1ccc(-c3ccccc3)cc1)[C@@H]2CO	-	103	-	108	-	-	62
CCCNC(=O)Nc1ccc2c(c1)C(=O)N(C)[C@H]1CC[C@H](CC(=O)OC)O[C@@H]1CO2	-	.	-	.	.	.	.
